Results taken from PubChem BioAssay AID455 (Sanford-Burnham Center for Chemical Genomics, 2006).
About 20 (0.2%) of roughly 10,000 compounds were called active. Many of the other results were omitted from the sample, so actives are more common in it than they were. Values without a mark were called inactive.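 The calls were made as follows: active = a compound raising TNF-alpha-driven VCAM-1 surface staining, with its hit status upheld on visual or statistical review; inactive = the rest, including hits rejected on review.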

Assay: enhancers of VCAM-1 display on endothelial cells, cell-based, plate reader, pooled HUVEC, TNFa stimulus (AID 455);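 as to augmentation: 0% = TNFa plus DMSO wells and 100% = a visually confirmed top hit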
Details: HUVEC TNFa-induced VCAM-1 immunofluorescence; active compounds read high, 100% set by best visually verified hit,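 tested at 5 µM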

Row | Compound | augmentation
1 | CCN(CC)c1ccc2cc(NC(=O)CCC(=O)O)c(=O)oc2c1 | inactive
2 | Cc1cccnc1NC(=O)CCCN1C(=O)c2ccccc2C1=O | inactive
3 | Cc1ccc(S(=O)(=O)NC(=O)c2cc(C)n(CCCn3ccnc3)c2C)cc1 | inactive
4 | CCN(CC)c1ccc2cc(-c3nc4ccccc4[nH]3)c(=O)oc2c1 | 100% (active)
5 | COc1ccc(Cn2c(CCCO)nc3ccccc32)cc1OC | inactive
6 | CC(=O)N1C(=O)C2(C(C#N)=C(N)Oc3cc(C)oc(=O)c32)c2ccccc21 (stereo not given) | inactive
7 | CN(C)c1ccc(C2C3=C(CCCC3=O)OC3=C2C(=O)CCC3)cc1 | inactive
8 | CCOc1ccc(NC(=O)CCN2CCN(c3ccccc3)CC2)cc1 | inactive
9 | COc1ccc(S(=O)(=O)NCc2ccc(C(=O)O)cc2)cc1 | inactive
10 | COc1cc(NC(=O)CN(c2cc(C)cc(C)c2)S(=O)(=O)c2c(C)noc2C)cc(OC)c1 | inactive
11 | CC(C)C(=O)N1CCN(c2nc(-c3ccccc3)c3c(c2C#N)CCCC3)CC1 | inactive
12 | COc1cccc(CNC(=O)C2CCN(S(=O)(=O)c3ccc(F)cc3)CC2)c1 | inactive
13 | Cc1ccc(O)c(-c2cc3ccccc3[nH]2)c1 | inactive
14 | CCOC(=O)c1[nH]c2ccccc2c1NC(=O)C(CC)CC | inactive
15 | Cc1cccc(NC(=O)CC2CCC2)c1 | inactive
16 | c1ccc(CN2C3=NCCCN3c3ccccc32)cc1 | inactive
17 | CCCCn1c(SCc2cccnc2)nc2c1c(=O)n(C)c(=O)n2C | inactive
18 | CN(CCNC(=O)c1ccc(N2CCCC2=O)cc1)CCc1ccccc1 | inactive
19 | O=C(Nc1cccc2ncccc12)c1ccc2c(c1)OCCO2 | 81% (active)
20 | COC(=O)c1ccc(CSc2nc(-c3ccc(OC)cc3)nc3c2c(=O)n(C)c(=O)n3C)o1 | inactive
21 | CN(C)c1ccc(/C=C/c2ccncc2)cc1 | 42.9% (active)
22 | COCCn1c(CN2CCN(c3cccc(Cl)c3)CC2)nc2c1c(=O)n(C)c(=O)n2C | inactive
23 | COC(=O)c1ccc(CNC(=O)CSc2nc3sc(C)c(C)c3c(=O)n2C)o1 | inactive
24 | CCOC(=O)N1CCN(C(=O)Cn2ncn3nc(-c4cccs4)cc3c2=O)CC1 | inactive
25 | COc1ccc(S(=O)(=O)NCCOc2ccccc2)cc1OC | inactive

Row | Compound | augmentation
26 | COc1ccc(-c2oc3ncn(CCN4CCOCC4)c(=N)c3c2-c2ccc(OC)cc2)cc1 | inactive
27 | C=CCSc1n[nH]c(-c2ccc(OC)cc2)n1 | inactive
28 | COc1ccccc1C1/C(=C(\O)c2c(C)nc3c(C)cccn23)C(=O)C(=O)N1CCCN(C)C (stereo not given) | inactive
29 | CCOc1ccc(N(C(C)=O)C2C=CS(=O)(=O)C2)cc1 (stereo not given) | inactive
30 | Cc1cc(OCC(O)CN2CCN(CCO)CC2)ccc1C(C)C (stereo not given) | inactive
31 | CCCCSc1nnc([C@H](C)NC(=O)OC(C)(C)C)o1 | inactive
32 | O=C(CSc1nnc(-c2ccccc2)o1)N1CCc2ccccc2C1 | inactive
33 | O=C(CSc1nnc(-c2ccncc2)o1)Oc1ccccc1 | inactive
34 | O=c1cc(C(F)F)oc2c1ccc1ccccc12 | 97% (active)
35 | COc1ccc(-c2noc(CN3CCC(Cc4ccccc4)CC3)n2)cc1 | 30.2%
36 | CCOC(=O)c1ccccc1NC(=O)CSc1nc2c(c(=O)n(C)c(=O)n2C)n1C | inactive
37 | CCOC(=O)CN1C2=NCCN2c2ccccc21 | inactive
38 | CC(C)(C)c1ccc(OCC(=O)O)cc1 | inactive
39 | COc1ccc(CCN2C(=O)CC(N3CCN(S(=O)(=O)c4ccccc4)CC3)C2=O)cc1 (stereo not given) | inactive
40 | CCN(CC)c1ccc2c(C)c(-c3ccc(N)cc3)c(=O)oc2c1 | inactive
41 | CCCc1[nH]nc2c1C(c1cccc(OC(=O)c3ccco3)c1)C(C#N)=C(N)O2 (stereo not given) | inactive
42 | COC(=O)c1ccc2c(c1)C(=O)N(C1CCCCC1)C2=O | inactive
43 | COc1ccc(NC(=O)CSc2nnc(Cc3cccn3C)n2-c2ccc(F)cc2)cc1 | inactive
44 | CN(C)c1cccc(C(=O)OCC(=O)NCc2ccco2)c1 | inactive
45 | COc1cccc(NC(=O)N2CCN(c3cccc(C)c3C)CC2)c1 | 100% (active)
46 | c1coc(Cn2nnnc2CN2CCN(C3CCCC3)CC2)c1 | inactive
47 | CCOc1ccc(OCC)c(NC(=O)CCCN2C(=O)c3cccnc3C2=O)c1 | inactive
48 | O=C(Nc1cccc(F)c1)c1ccc2c(c1)OCO2 | inactive
49 | CCc1nc(N[C@@H](Cc2c[nH]c3ccccc23)C(=O)O)c2oc3ccccc3c2n1 | inactive
50 | CC(=O)c1ccccc1Oc1nc(CN2CCOCC2)nc2scc(-c3cccs3)c12 | inactive

Row | Compound | augmentation
51 | COc1ccccc1C(O)P(=O)(OC(C)C)c1ccc(N(C)C)cc1 (stereo not given) | inactive
52 | c1ccc2nc(-c3nc4ccccc4[nH]3)ccc2c1 | inactive
53 | CC(=O)Nc1cc(N2C(=O)CCC2=O)ccc1Cl | inactive
54 | CCN(CC)CCCNS(=O)(=O)c1ccc(OC)cc1 | inactive
55 | CCOC(=O)C1=C(c2ccccc2)NC(=O)NC1c1ccc(N(C)C)cc1 (stereo not given) | 63.8% (active)
56 | CN(C)c1ccc(CNn2cnnc2)cc1 | inactive
57 | O=C(Cn1c(NCCO)nc2ccccc21)c1ccccc1 | inactive
58 | COc1ccc(OC)c(NC(=O)C2C3CC4OC(=O)C2C4C3)c1 (stereo not given) | inactive
59 | CC1/C(=N/O)C(CN(C)C)C2CC1C2(C)C (stereo not given) | inactive
60 | COc1ccc(S(=O)(=O)Nc2ccc(F)c(Cl)c2)cc1OC | 70.4% (active)
61 | COc1ccccc1C1CC(c2ccc(C)cc2)Nc2ncnn21 (stereo not given) | inactive
62 | CCOC(=O)c1c(NC(=O)Cn2c(=O)oc3ccccc32)oc(C)c1C(C)=O | inactive
63 | O=C(CSc1nnnn1-c1ccccc1)Nc1ccc(Cl)cc1 | inactive
64 | O=c1oc2c3c4c(cc2s1)CCCN4CCC3 | inactive
65 | O=C(NCCCn1ccnc1)c1cnn2c1NC(c1ccccc1)CC2C(F)(F)F (stereo not given) | inactive
66 | CC(=O)Nc1ccc(N2CCN(Cc3ccccc3F)CC2)cc1 | inactive
67 | Cc1ccc2[nH]c(=O)c(C(c3nnnn3CCc3ccccc3)N3CCOCC3)cc2c1 (stereo not given) | inactive
68 | COc1ccc(CCn2c(-c3ccco3)nc3nc4ccccc4nc32)cc1 | inactive
69 | O=C1CCCN1Cc1ncnn1-c1ccccc1 | inactive
70 | COC(=O)c1ccc(Cl)c(NC(C)=O)c1 | 82.8% (active)
71 | Cc1nn(-c2ccccc2)c2c1C(c1c(C)[nH]c(C#N)c1C)C(C#N)=C(N)O2 (stereo not given) | inactive
72 | O=C(Nc1ccccc1-c1nc2ccccc2o1)c1ccc2c(c1)OCCO2 | inactive
73 | COc1ccccc1CN1CC(C(=O)N2CCN(c3ccc(F)cc3)CC2)CC1=O (stereo not given) | inactive
74 | O=c1c2[nH]c3ccc(Cl)cc3c2ncn1Cc1ccccn1 | 100% (active)
75 | O=C(Nc1ccc2c(c1)OCO2)N1CCN(c2ncccn2)CC1 | inactive
